PubChem BioAssay
Active and inactive are the calls of the source.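 Rule for the calls: active = z-score of at least 1.8 in each of two replicates, scored against plate mean and spread of sample wells; inactive = the rest.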

Assay: galactose survival enhancers in mitochondrial complex I cybrids – cell-based, galactose medium, ATP luminescence, primary screen (AID 1645843);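 note: positive z means more ATP and so rescue of galactose-driven cybrid death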
Settings: complex I mutant cybrid cells, 72 h, hits give high values

Row | SMILES | z-score
1 | C=C1C2(C(=O)N3CCC(c4ccccc4F)C3)CCC(C2)C1(C)C (centres undefined) | 1.09 (inactive)
2 | COc1ccccc1-c1noc(C(C)n2cccn2)n1 (centres undefined) | -0.115 (inactive)
3 | COc1ccccc1N1CCN(C(=O)CCC(C)C)CC1(C)C | 2.31 (active)
4 | COc1ccc2c(c1)CC(c1nc(Cc3cccs3)no1)CO2 (centres undefined) | -0.1 (inactive)
5 | COC(=O)CCC(=O)N1CCc2[nH]nc(-c3ccc4c(c3)OCO4)c2C1 | -0.12 (inactive)
6 | Cc1ccccc1-c1cccc(N2CCC(N3CCN(C)C(C)C3)CC2)c1 (centres undefined) | 1.36 (inactive)
7 | CCC(CC)CN1CCC(N2CCSCC2)CC1 | -0.55 (inactive)
8 | Cc1ccc2c(C(=O)N3CCC(C)(C)C3)cc(-c3cnn(C(C)C)c3)nc2c1 | -0.01 (inactive)
9 | Cc1sc2ncnc(N3CCC(Cn4cc(C(C)(C)N)nn4)CC3)c2c1C | -0.55 (inactive)
10 | CC(C)(C)CN1CCN(CC2CC2)C(CCO)C1 (centres undefined) | 0.35 (inactive)
11 | O=C(c1ccc(OC2(C(=O)O)CCSCC2)cc1)N1CCOCC1 | -0.515 (inactive)
12 | COc1ccc(F)cc1-c1ccc2ccccc2n1 | -0.15 (inactive)
13 | Cc1ccc2nc(Cn3cnc4ccc(F)cc4c3=O)cn2c1 | -0.15 (inactive)
14 | O=C(c1cc(-c2cncnc2)nc2cc(F)ccc12)N1CCCC1Cc1cccnc1 (centres undefined) | 0.765 (inactive)
15 | CN1CCN(c2ccc3cc(Cl)ccc3n2)CC1=O | -0.56 (inactive)
16 | COc1cc(Cl)ccc1C(=O)N1CCC(Cn2cc(C3CC3)nn2)CC1 | -0.63 (inactive)
17 | Cc1nn(C)c(C)c1-c1ccnc(N2CCC(C(=O)NCc3ccccn3)CC2)n1 | 1.16 (inactive)
18 | Cc1csc2c(=O)n(Cc3ccc(Cl)s3)cnc12 | -0.505 (inactive)
19 | C=C1C(C)(C)[C@H]2CC[C@]1(C(=O)N1CCC(n3cc(CCCC)nn3)CC1)C2 | 2.16 (inactive)
20 | Cc1cc(CN[C@@H](C)C(N)=O)c(C)s1 | 0.04 (inactive)

Row | SMILES | z-score
21 | CC1Cc2cc(C(=O)N3CCC(Cn4cc(C5CC5)nn4)CC3)ccc2O1 (centres undefined) | -0.53 (inactive)
22 | CC(CC12CC3CC(CC(C3)C1)C2)n1cnc2nccnc2c1=O (centres undefined) | 1.54 (inactive)
23 | CCN1CCC(N2CCCC(CN3CCCC3)C2)CC1 (centres undefined) | -0.48 (inactive)
24 | CC(CCN1CCC(n2cc(CCO)nn2)CC1)CC(C)(C)C (centres undefined) | -0.485 (inactive)
25 | CCCCC(CO)NC(C)CCc1ccc(OC)cc1 (centres undefined) | -0.47 (inactive)
26 | Cn1ccnc1-c1ccccc1C(=O)N1CCN(Cc2cccc(Cl)c2)CC1 | 0.665 (inactive)
27 | O=c1c2cccc(C(F)(F)F)c2ncn1Cc1ccc(Cl)s1 | -0.515 (inactive)
28 | CC(C)N(C)C(=O)c1cc(-c2cnc(C(C)(C)C)nc2)nc2cc(F)ccc12 | -0.525 (inactive)
29 | COc1cccc(-n2cc(-c3ccnc(N4CCCN(C(C)=O)CC4)n3)cn2)c1 | -1.14 (inactive)
30 | CC(C)c1n[nH]c2c1CN(C(=O)C1CCCCCC1)CC2 | -0.485 (inactive)
31 | CCCC(CCC)C(=O)N1CCC(n2cc(C3CC3)nn2)CC1 | -0.125 (inactive)
32 | CCCCCC(=O)N1CCC(n2cc(C3CCCC3)nn2)CC1 | 0.965 (inactive)
33 | CC(=O)NCCC1CCN(C(=O)C(C)Oc2cc(C)c(Cl)c(C)c2)CC1 (centres undefined) | -0.5 (inactive)
34 | Cc1nsc(NC(=O)N2CCC(N)CC2)n1 | 0.04 (inactive)
35 | CCCCc1cn(C2CCN(C(=O)C3CCCO3)CC2)nn1 (centres undefined) | -0.535 (inactive)
36 | CCOC(=O)c1ccc(N2CCC(c3ccc(F)cc3)C2)nc1 (centres undefined) | 0.975 (inactive)
37 | COc1ccccc1C(=O)N1CCN(C(=O)c2nc3ccccc3c(=O)[nH]2)CC1 | 0.365 (inactive)
38 | Cc1cc(CN2CCNCC2)ccc1OC1(C(=O)O)CCSCC1 | 0.115 (inactive)
39 | CC(C)c1ncc(-c2cc(C(=O)N3CCC(C)(C)C3)c3ccccc3n2)cn1 | 2.19 (active)
